Reference: PubChem BioAssay (NCI)
This is part of a sample that, as a whole, favours compounds with a hit. Of some 79,000 tested, about 15% had one in any assay. Activity calls are given as the source filed them. No stated cut-off is given here; in the data, active means growth inhibition above about 70%; inactive means the rest.

Tests used:
[1] = NCI Yeast Anticancer Drug Screen. Data for the rad52 strain (AID 147);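 further: 0% = growth of vehicle-treated control cultures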; conditions: S. cerevisiae rad52 mutant growth inhibition, hits give high values
In short: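 DNA repair-defective yeast; compound exposure; growth scored against vehicle controls.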

[2] = NCI Yeast Anticancer Drug Screen. Data for the wt1 strain (AID 149);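 further: 0% = growth of vehicle-treated wt1 cultures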; conditions: S. cerevisiae wt1 strain (SPY 50644) growth inhibition, hits give high values
In short: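 Vehicle-normalised growth inhibition; strain wt1; compound exposure.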

[3] = NCI Yeast Anticancer Drug Screen. Data for the rad50EPP+ strain (AID 151);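 further: 0% = growth of vehicle-treated control cultures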; conditions: S. cerevisiae rad50 mutant strain, hits give high values
In short: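 rad50EPP+ yeast treated with test compounds. Readout: growth vs vehicle control.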

[4] = NCI Yeast Anticancer Drug Screen. Data for the rad50 strain (AID 155);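 further: 0% = growth of vehicle-only cultures of the same strain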; conditions: S. cerevisiae rad50 strain growth inhibition, hits give high values
In short: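 A DNA repair-deficient yeast mutant serves as the test organism; compound-induced growth inhibition is calculated against vehicle-treated cells.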

[5] = NCI Yeast Anticancer Drug Screen. Data for the mec2-1 strain (AID 157); conditions: S. cerevisiae mec2-1 strain, hits give high values
In short: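 Growth inhibition is read against vehicle-treated controls after compound exposure of the mec2-1 yeast strain, which is defective in DNA damage repair or cell cycle control.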

[6] = NCI Yeast Anticancer Drug Screen. Data for the rad14 strain (AID 159);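 further: 0% = growth of vehicle-treated control cultures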; conditions: S. cerevisiae rad14 strain growth inhibition, hits give high values
In short: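 Vehicle-treated cultures served as the baseline for growth inhibition of a DNA repair-mutant yeast strain exposed to each compound.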

[7] = NCI Yeast Anticancer Drug Screen. Data for the sgs1 mgt1 strain (AID 161);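 further: 0% = growth of cultures given vehicle only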; conditions: S. cerevisiae sgs1 mgt1 strain, hits give high values
In short: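 Yeast cells carrying a defined DNA-repair defect were exposed to test compounds. Growth inhibition was measured relative to vehicle-treated controls.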

[8] = NCI Yeast Anticancer Drug Screen. Data for the CLN2oe strain (AID 163);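 further: 0% = growth of vehicle-only control cultures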; conditions: S. cerevisiae CLN2oe strain, hits give high values
In short: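 Compound-treated yeast; growth vs vehicle ctrl = % inhibition. Genetically altered strain (cell-cycle control).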

[9] = NCI Yeast Anticancer Drug Screen. Data for the cln2 rad14 strain (AID 165);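 further: 0% = growth equal to vehicle treated cultures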; conditions: S. cerevisiae cln2 rad14 strain, hits give high values
In short: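 Growth inhibition, relative to vehicle-treated controls, is the read-out. The test organism is a yeast strain with defined genetic alterations, cln2 rad14.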

[10] = NCI Yeast Anticancer Drug Screen. Data for the bub3 strain (AID 167); conditions: S. cerevisiae bub3 mutant strain, hits give high values
In short: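 Inhibition values come from growth of compound-treated mutant yeast normalised to vehicle-treated controls.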

[11] = NCI Yeast Anticancer Drug Screen. Data for the wt2 strain (AID 169);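 further: 0% = growth of vehicle-treated yeast cultures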; conditions: S. cerevisiae wt2 strain growth inhibition, hits give high values
In short: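 Compound exposure of yeast; growth compared with vehicle controls; inhibition reported.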

[12] = NCI Yeast Anticancer Drug Screen. Data for the mlh1 strain (AID 171);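 further: 0% = growth of vehicle-treated control cultures of the same strain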; conditions: S. cerevisiae mlh1 strain growth inhibition, hits give high values
In short: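 Compounds are applied to a genetically altered yeast strain, and its growth is compared with that of vehicle-treated cultures to give percent inhibition.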

[13] = NCI Yeast Anticancer Drug Screen. Data for the sgs1 strain (AID 173);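 further: 0% = growth of vehicle-only control cultures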; conditions: S. cerevisiae sgs1 mutant, hits give high values
In short: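 Compounds applied to genetically altered yeast; growth compared with vehicle-treated cultures to give % inhibition.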

[14] = NCI Yeast Anticancer Drug Screen. Data for the mlh1 rad18 strain (AID 175); conditions: S. cerevisiae mlh1 rad18 strain growth inhibition, hits give high values
In short: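 Cells of a genetically altered yeast strain, deficient in DNA damage repair, were treated with compound. Their growth was then compared with that of vehicle-treated cultures to give inhibition.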

[15] = NCI Yeast Anticancer Drug Screen. Data for the rad18 strain (AID 177); conditions: S. cerevisiae rad18 mutant growth inhibition, hits give high values
In short: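 Compounds are applied to a repair-deficient yeast strain, and growth is compared with that of vehicle-treated cultures to give percent inhibition.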

[16] = at 5.0 µM (retest, dose inferred, filed as 0.5)
[17] = at 50.0 µM (retest, dose inferred, filed as 5.0)

Measured: growth inhibition

Nc1nc(N)c2c(n1)CCC(S(=O)(=O)c1ccc3ccccc3c1)C2 (stereo not drawn)
inactive: [1]; at 1.2 µM 26% | [1]; at 3.7 µM 44% | [1]; at 11.0 µM 54% | [1]; at 33.0 µM 62% | [1]; at 100.0 µM 65% | [2]; at 1.2 µM -2% | [2]; at 3.7 µM 14% | [2]; at 11.0 µM 12% | [2]; at 33.0 µM 19% | [2]; at 100.0 µM 15% | [3]; at 1.2 µM 23% | [3]; at 3.7 µM 35% | [3]; at 11.0 µM 39% | [3]; at 33.0 µM 40% | [3]; at 100.0 µM 40% | [4]; at 1.2 µM -3% | [4]; at 3.7 µM 13% | [4]; [16] 56% | [4]; at 11.0 µM 32% | [4]; at 33.0 µM 45% | [4]; at 50.0 µM 49.2% | [4]; at 100.0 µM 54% | [5]; at 1.2 µM 14% | [5]; at 3.7 µM 46% | [5]; at 11.0 µM 65% | [6]; at 1.2 µM -2% | [6]; at 3.7 µM -6% | [6]; at 11.0 µM -11% | [6]; at 33.0 µM -8% | [6]; at 100.0 µM -4% | [7]; [16] 49% | [7]; [17] 60% | [7]; at 50.0 µM 36% | [8]; at 1.2 µM -3% | [8]; at 3.7 µM 6% | [8]; at 11.0 µM 0% | [8]; at 33.0 µM 8% | [8]; at 100.0 µM 6% | [9]; [16] 5% | [9]; [17] 7% | [9]; at 50.0 µM 6.95% | [10]; at 1.2 µM -41% | [10]; at 3.7 µM -27% | [10]; [16] 32% | [10]; at 11.0 µM -27% | [10]; at 33.0 µM 3% | [10]; [17] 30% | [10]; at 50.0 µM -7.8% | [10]; at 100.0 µM 2% | [11]; at 1.2 µM -35% | [11]; at 3.7 µM -8% | [11]; at 11.0 µM 1% | [11]; at 33.0 µM 5% | [11]; at 100.0 µM 23% | [12]; at 1.2 µM -5% | [12]; at 3.7 µM 3% | [12]; at 11.0 µM 8% | [12]; at 33.0 µM 10% | [12]; at 100.0 µM 9% | [13]; at 1.2 µM 16% | [13]; at 3.7 µM 45% | [13]; at 11.0 µM 55% | [13]; at 33.0 µM 56% | [13]; at 100.0 µM 44% | [14]; [16] 48% | [14]; [17] 54% | [14]; at 50.0 µM 13.6% | [15]; at 1.2 µM 7% | [15]; at 3.7 µM 1% | [15]; at 11.0 µM 8% | [15]; at 33.0 µM 20% | [15]; at 100.0 µM 22%
active: [4]; [17] 72% | [5]; [16] 83% | [5]; at 33.0 µM 80% | [5]; [17] 91% | [5]; at 50.0 µM 84.9% | [5]; at 100.0 µM 80%
